The results in this text go back to PubChem BioAssay (NCI).

Some test systems named below: T-47D breast; BT-549 breast; MDA-MB-435 melanoma; SW-620 colon; MCF7 breast; HCT-116 colon; HCC-2998 colon; KM12 colon.
Common to all, as to test: NCI-60 one-dose screen, 48 h (100 = growth as untreated, 0 = no growth, -100 = all killed)
Conditions in all cases: 10 µM unless noted

“And” between values parts separate entries of the source, which are not always exact repeats. Identical values can stand only once. About 83,000 compounds went through this panel and 20% of them were active in at least one assay; those are over-represented in the sample as a whole.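 Values shown are percent growth following 48 h exposure of cells in 96-well plates to a single concentration of compound; below 10 was considered active.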 The source made the active and inactive calls.

Take `CC1=CC(C)(C)NC(=S)N1c1ccc(Cl)cc1`: the growth was 92.8% (inactive) and 87.2% (inactive) in the experiment on T-47D breast; 99.1% (inactive) and 110% (inactive) in the experiment on BT-549 breast; 101% (inactive) and 117% (inactive) with MDA-MB-435 melanoma; 100% (inactive) and 115% (inactive) in the experiment on SW-620 colon; 101% (inactive) and 97.3% (inactive) in the experiment with MCF7 breast; 99.6% (inactive) and 89% (inactive) with HCT-116 colon. Besides, the growth is 105% (inactive) and 100% (inactive) in the experiment on HCC-2998 colon; 101% (inactive) and 105% (inactive) in the experiment with KM12 colon.

Consider `Cc1c(C(=O)OCCCCOC(=O)c2c(C)n(C)c3scc[n+]23)[n+]2ccsc2n1C`, for which the growth in the experiment with T-47D breast was 97.1% (inactive); with BT-549 breast, 110% (inactive); in the experiment on MDA-MB-435 melanoma, 109% (inactive); with SW-620 colon, 125% (inactive); with MCF7 breast it was 100% (inactive); in the experiment on HCT-116 colon, 107% (inactive). For the same compound, the values for the growth in the experiment on HCC-2998 colon and with KM12 colon were 115% (inactive) and 118% (inactive), respectively.

In the case of `O=C(CCCOc1ccc(Br)cc1)Nc1ncc(Cc2ccc(F)cc2)s1`, the growth was 58% (inactive) in the experiment on T-47D breast; 82% (inactive) in the experiment with BT-549 breast; -27.2% (active) in the experiment with MDA-MB-435 melanoma; 58.2% (inactive) with SW-620 colon; 23.7% (inactive) in the experiment with MCF7 breast; 36.6% (inactive) with HCT-116 colon. Also, the results for the growth in the experiment with HCC-2998 colon and in the experiment with KM12 colon were 73.9% (inactive) and 36.2% (inactive), respectively.

Regarding `O=[N+]([O-])c1cc(C(F)(F)F)ccc1Sc1ccc(C(F)(F)F)cc1[N+](=O)[O-]`, the growth in the experiment on T-47D breast was 70% (inactive); in the experiment on BT-549 breast, 79.3% (inactive); in the experiment on MDA-MB-435 melanoma, 21.3% (inactive); in the experiment with SW-620 colon, 20.6% (inactive); with MCF7 breast it was 67.7% (inactive); in the experiment on HCT-116 colon it was 10.7% (inactive). Besides, the growth in the experiment with HCC-2998 colon was 99.4% (inactive); in the experiment on KM12 colon, 65.8% (inactive).

On to `O=C(/C=C/c1ccc(Cl)s1)c1ccc(Cl)s1`, for which the growth in the experiment on T-47D breast is 88.8% (inactive) and 96.9% (inactive); in the experiment with BT-549 breast it was 103% (inactive); with MDA-MB-435 melanoma, 87.8% (inactive); in the experiment on SW-620 colon, 99.7% (inactive) and 95.2% (inactive); in the experiment on MCF7 breast it was 59.3% (inactive) and 60.5% (inactive); in the experiment on HCT-116 colon, 68.2% (inactive) and 85.8% (inactive). The growth in the experiment on HCC-2998 colon is 98.8% (inactive) and 102% (inactive); with KM12 colon it was 89% (inactive) and 95.9% (inactive).

With `CCN1CCN(C(=O)[C@]23CC[C@@H](C)[C@H](C)[C@@H]2C2=CC[C@@H]4[C@@]5(C)CCC(=O)C(C)(C)[C@@H]5CC[C@@]4(C)[C@]2(C)CC3)CC1`, the growth in the experiment on T-47D breast is 8.54% (active); with BT-549 breast, -26% (active); with MDA-MB-435 melanoma it was 11% (inactive); with SW-620 colon, -50.4% (active); in the experiment on MCF7 breast, 4.77% (active); with HCT-116 colon, -48.3% (active). Further, the growth in the experiment with HCC-2998 colon was 0.569% (active); in the experiment with KM12 colon, 6.9% (active).

For `CC(=O)OC[C@]12CCC(C)(C)C=C1[C@H]1CC[C@@H]3[C@@]4(C)CCCNC(C)(C)[C@@H]4CC[C@@]3(C)[C@]1(C)CC2`, the growth in the experiment with T-47D breast is 51.8% (inactive); with BT-549 breast, 63.8% (inactive); in the experiment on MDA-MB-435 melanoma it was 29.7% (inactive); with SW-620 colon, 49.9% (inactive); in the experiment on MCF7 breast, 46.6% (inactive); in the experiment on HCT-116 colon it was 34.1% (inactive). For the same compound, the growth with HCC-2998 colon is 49% (inactive); in the experiment with KM12 colon, 25.5% (inactive).

In the case of `CN1CCCc2cc(/C=C3\SC(=S)N(C(Cc4ccc(O)cc4)C(=O)O)C3=O)ccc21` (configuration not stated), the growth with T-47D breast was 87.1% (inactive); in the experiment with BT-549 breast it was 106% (inactive); in the experiment with MDA-MB-435 melanoma it was 103% (inactive); in the experiment on SW-620 colon, 102% (inactive); in the experiment with MCF7 breast it was 94.5% (inactive); in the experiment with HCT-116 colon, 106% (inactive). Moreover, the growth in the experiment with HCC-2998 colon is 93.6% (inactive); in the experiment on KM12 colon, 105% (inactive).

On to `O=C1c2cc3c(cc2-c2c1c1ccc(Cl)cc1c(=O)n2CCCn1ccnc1)OCO3`, for which the growth was -0.548% (active) in the experiment with T-47D breast; -20.3% (active) in the experiment with BT-549 breast; -58.8% (active) in the experiment with MDA-MB-435 melanoma; 1.05% (active) in the experiment on SW-620 colon; -9.33% (active) in the experiment with MCF7 breast; -23% (active) in the experiment on HCT-116 colon. Further, the growth in the experiment on HCC-2998 colon was 15% (inactive); in the experiment on KM12 colon it was 1.36% (active).
